Compound activity: PubChem BioAssay, National Center for Advancing Translational Sciences (NCATS)
TrxR1 inh: rat TrxR1 inhibition; O89049; AID 588453; recombinant rTrxR1, NADPH fluorescence consumption, selenite substrate; Potency, µM (top dose mostly 114 µM), without a hit: at the highest dose activity change, negative = inhibition, actives largely listed as inhibitors; 390,000 compounds, 1% hits; also: % is scaled to controls: 0 for no effect and ±100 for the full control effect; nearly all actives have a fitted effect of over 65% in size
Target sequence (O89049 whole entry, looked up): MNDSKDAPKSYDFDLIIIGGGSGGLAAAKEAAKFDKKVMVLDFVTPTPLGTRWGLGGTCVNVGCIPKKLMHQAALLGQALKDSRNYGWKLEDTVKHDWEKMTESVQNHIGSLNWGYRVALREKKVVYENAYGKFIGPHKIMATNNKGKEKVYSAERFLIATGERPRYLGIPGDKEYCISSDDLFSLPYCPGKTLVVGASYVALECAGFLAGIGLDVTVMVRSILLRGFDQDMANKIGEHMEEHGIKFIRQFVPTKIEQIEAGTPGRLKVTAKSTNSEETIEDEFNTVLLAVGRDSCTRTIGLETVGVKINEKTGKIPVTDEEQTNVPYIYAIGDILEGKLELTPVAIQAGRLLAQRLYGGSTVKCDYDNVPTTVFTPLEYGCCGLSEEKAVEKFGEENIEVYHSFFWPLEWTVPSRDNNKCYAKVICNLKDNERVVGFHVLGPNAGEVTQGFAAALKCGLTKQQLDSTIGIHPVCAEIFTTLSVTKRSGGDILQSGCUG
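Rat TrxR1 (90 nM in the dispensed reagent) was pre-reduced with 400 uM NADPH for 5 min at room temperature, then incubated with compound for 15 min. After 400 uM selenite was added, NADPH fluorescence (Ex 340/Em 450 nm) was followed for 8 min.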
GRP78 ERSR act: inducers of ER stress response in human glioma cells; U87-MG GRP78 promoter luciferase reporter, 16 h; Potency, µM, inactives show at the top dose activation, usual class: activators; 420,000 compounds, 0.02% hits; also: series mostly up to about 76 µM; % of control where 0% means no effect; nearly all actives have a fitted effect of over 35% in size
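Stably transfected U87-MG glioma cells carrying a GRP78-based luciferase sensor; 16 h compound incubation. Luminescence end-point read 10 min after Bright-Glo addition at room temperature.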
TrxR1 substrate: substrates of rat thioredoxin reductase 1. purified TrxR1 substrate turnover, NADPH consumption readout. Potency, µM (highest dose often 114 µM), for inactives: top-dose activity change, negative = substrate turnover. 390,000 compounds, 0.01% hits; also: % is scaled to controls: 0 for no effect and ±100 for the full control effect; nearly all actives have a fitted effect of over 50% in size
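Rat TrxR1, dispensed at 90 nM, was prereduced with 400 uM NADPH (final) for 5 min at ~22 deg C, then incubated with compound 15 min before 400 uM selenite. A first-read NADPH fluorescence drop versus no-compound background flagged substrates.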
12-LOX inh: blocks human arachidonate 12S-lipoxygenase | purified 12hLO, xylenol orange hydroperoxide absorbance | 580,000 compounds, 1.1% hits | P18054 | Potency, µM (titrated, usually from 108 µM), for inactives: at the top dose activity change, negative = inhibition, most hits filed as inhibitors | AID 1671190; also: % is scaled to controls: 0 for no effect and ±100 for the full control effect
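Purified human 12hLO (150 nM final) in 25 mM Hepes, 0.01% Triton X-100, pH 7.0 was preincubated 15 min at room temperature with compound. Then 40 uM arachidonic acid was added, 30 min. Hydroperoxide was read by Fe-XO absorbance ratio 573/405 nm.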
Anesthetic bind: binds horse apoferritin like a general anesthetic; apoferritin/1-aminoanthracene competitive binding, fluorescence; 350,000 compounds, 0.074% hits; Potency, µM (top dose mostly 77.5 µM), for inactives: at the top dose activity change, negative = displacement, actives largely listed as inhibitors; also: % is scaled to controls: 0 for no effect and ±100 for the full control effect; nearly all actives have a fitted effect of over 20% in size
Target sequence (P02791 2-175 limits assumed): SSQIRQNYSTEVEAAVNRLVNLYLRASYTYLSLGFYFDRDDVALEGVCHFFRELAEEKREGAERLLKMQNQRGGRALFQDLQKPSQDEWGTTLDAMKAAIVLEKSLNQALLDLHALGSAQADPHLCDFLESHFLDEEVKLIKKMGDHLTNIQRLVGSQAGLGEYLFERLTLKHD
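Concentration-response curves derived by four-parameter Hill fitting of normalized fluorescence, where compounds displaced 1-AMA from 10 uM horse apoferritin following a brief 10 min room-temperature incubation; propofol titration acted as positive control.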
IDH1 R132H inh: human IDH1 R132H inhibition | O75874 | IDH1-R132H enzyme, NADPH consumption, diaphorase/resazurin fluorescence | Potency, µM (doses to about 76.6 µM), inactives show at the top dose activity change, negative = inhibition, actives largely listed as inhibitors | 390,000 compounds, 0.093% hits; also: % is scaled to controls: 0 for no effect and ±100 for the full control effect; nearly all actives have a fitted effect of over 65% in size
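IDH1-R132H (0.5 ug/mL dispensed) in pH 7.5 Tris buffer was preincubated 30 min with compound, then given a substrate mix of 0.016 mM NADPH and 2 mM alpha-KG for 80 min at room temperature; remaining NADPH was read by diaphorase/resazurin fluorescence.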
Numbers without * were called inactive; ? = inconclusive; . = not tested or not shown; ! = repeats disagree; [ ] = another dose, or the depositor's remark. This is a sample that favours compounds with a hit; in the whole collection about 1.7% have one here. Calls follow the shape of the dose curve; as a rule, active = well fitted curve in the direction sought with a large enough effect; inconclusive = small, poorly fitted or top-dose-only effect, or another doubt; inactive = no such curve, though single readings can be large; an effect the other way counts as inactive or inconclusive. Potency is read from the fitted curve at half-maximal effect.

SMILES	TrxR1 inh	GRP78 ERSR act	TrxR1 substrate	12-LOX inh	Anesthetic bind	IDH1 R132H inh
O=C(NC1CCCCC1)[C@@H]1C[C@@H](O)CN1C1CCN(C(=O)c2cccs2)CC1	.	.	.	23%	.	.
O=S(=O)(/C=C/C=C/S(=O)(=O)c1ccccc1)c1ccccc1	2µM*	-14%	12%[57.1 µM]	-1%	.	-2%
CC(C)C[C@@H](NC(=O)C1=C[C@@H](NS(=O)(=O)c2cccc(C(F)(F)F)c2)[C@@H](O)[C@H](O)C1)C(N)=O	.	.	.	40µM*	.	.
CC1(C)CC2(CC(c3ccccc3)Oc3cc(O)ccc32)NC(=S)N1 (centres undefined)	-5%	-4%	2%	32µM*	-6%	0%
Cc1noc2c1C(c1ccc(N(C)C)cc1)C1=C(CC(C)(C)CC1=O)N2 (centres undefined)	50µM*	-3%	6%	173%	-21%	7%
O=C(Nc1ccc(Oc2ccccc2)cc1)O[C@@H]1CO[C@H]2[C@@H]1OC[C@@H]2NCC1CCCCC1	.	.	.	11%	.	.
CCn1ncc2c(C(=O)Nc3ccc(OC)c(OC(F)F)c3)cc(-c3cccs3)nc21	.	.	.	-21%	.	.
Cn1c(SCc2coc(-c3cccs3)n2)nnc1C1CC1	.	.	.	-3%	.	.
Cc1cc(O)c(CN(C)C)c2c1C(=O)/C(=C/c1ccco1)O2	56µM*	-4%	-12%	?	149%	5%
C1=C(c2ccccc2)Nc2ncnn2C1c1ccccc1 (centres undefined)	32µM*	-3%	21%	0%	.	19%
CCC1CO/C(=C(\C(Cl)=C(Cl)Cl)[N+](=O)[O-])N1 (centres undefined)	16µM*	4%	4%	-10%	?	-1%
C/C(=N\NC(=S)NCc1ccccc1)c1ccc(Br)cc1	14%[57.1 µM]	-3%	1%[57.1 µM]	?	15%	-1%
CCc1ccc(NC(=O)Nc2ccc3sc(NC(C)=O)nc3c2)cc1	.	.	.	7.1µM*	.	.
CC(C)=C1C(=O)NN(c2ccc(C)c(Cl)c2)C1=O	?	-1%	-4%	50µM*	-1%	-3%
CCOCc1ccc(CNC(=O)/C=C/c2ccc(C)o2)cc1	.	.	.	-48%	.	.
CCN1C(=O)N[C@@H](c2ccc(Br)cc2)C(C(C)=O)=C1C	-9%[57.1 µM]	-1%	-5%[57.1 µM]	6%	.	20%
C/C=C\C(=O)Nc1cccc(C2=NOC3(C2)C[C@H](C(N)=O)N(C(=O)/C=C/CC)C3)c1 (some centres undefined)	1%	-4%	2%	?	-1%	6%
COc1ccc(NC(=O)C2C3CCC(O3)C2C(=O)O)c(C)c1 (centres undefined)	1%	0%	6%	-7%	-6%	1%
Cc1ccc(C(C)C)c(OCCNCCc2ccccc2)c1	-27%	-6%	-16%	7.9µM*	-5%	-2%
Cc1cccc(NC(=O)NCCc2nnc3n2CCCCC3)c1	.	.	.	-3%	.	.
COc1cc(OC)cc(C(=O)N2CCN(C(=O)c3cccc(F)c3)CC2)c1	13%	-4%	4%	26%	-8%	7%
CCOC(=O)C1=CN(CC(=O)Nc2ccc(C)cc2Cl)S(=O)(=O)N=C1C	.	.	.	44%	.	.
COc1ccc(NC(=O)c2cc(-c3ccco3)nc3ccccc23)cn1	18µM*	1%	12%	?	.	0%
COc1ccc(N2CCN(CC(O)COc3c(OC)cccc3OC)CC2)cc1 (centres undefined)	-12%	-2%	-2%	40µM*!	-13%	-3%
CCOc1ccc(NC(=O)C2CC(=O)N(c3n[nH]c4cccc(F)c34)C2)cc1 (centres undefined)	.	.	.	-9%	.	.
SMILES	TrxR1 inh	GRP78 ERSR act	TrxR1 substrate	12-LOX inh	Anesthetic bind	IDH1 R132H inh
O=C(Nc1cccc(Cl)c1N1CCCCC1)c1ccc2c(c1)OCCO2	12%	-3%	5%	-24%	36%	7%
COc1cc(/C=C2\C(=O)ON=C2c2ccccc2)cc(Cl)c1O	16µM*	-1%	4%[57.1 µM]	?	-10%	-3%
CCc1ccccc1-n1c2c(cc(C#N)c1=O)C(=O)CC(c1ccccc1)C2 (centres undefined)	.	.	.	-19%	.	.
c1ccc(OCCn2c(-c3ccco3)nc3ccccc32)cc1	14µM*	5%	13%	?	-23%	10%
CN(C)CC1CC/C(=C\c2ccc(O)cc2)C1=O (centres undefined)	0.71µM*	-14%	-5%	?	.	2%
Cc1ccc(S(=O)(=O)NN=C2C3CC4CC(C3)CC2C4)cc1[N+](=O)[O-]	15%	-5%	5%	?	-2%	5%
Cc1ccc(CNC(=O)c2ccc3cc[nH]c3c2)cc1	.	.	.	-2%	.	.
CC(OC(=O)C1CCN(S(=O)(=O)c2ccc(C(C)(C)C)cc2)CC1)C(=O)N1CCOCC1 (centres undefined)	10%	-3%	4%	45µM*!	.	-1%
COc1ccccc1CNC(=O)c1cccc(N(C)C)c1	6%	5%	5%	1.8µM*	?	0%
O=C(CCCc1nc(-c2cccs2)no1)NCc1ccc(-n2cncn2)nc1	.	.	.	-12%	.	.
CNC(=S)N/N=C/c1ccc(C(C)C)cc1	-14%	?	-6%	-21%	.	3%
O=C(O)c1cc([N+](=O)[O-])ccc1NCCCc1ccccc1	10%[57.1 µM]	28µM*!	?	-16%	.	0%
O=C(CN1CCCc2ccccc21)Nc1cccc2nsnc12	.	.	.	1%	.	.
Fc1cccc(Cl)c1CSc1nnc([C@@H]2CCCN2)o1	.	.	.	-1%	.	.
O=c1cc(CSc2ccc(Cl)cc2)[nH]c2[nH]n(-c3ccccc3)c(=O)c12	5%	-4%	-5%	40µM*	-18%	-3%
COc1cccc(C(=O)N2CCC(N3C[C@H](O)C[C@H]3C(=O)NCc3cc(F)ccc3F)CC2)c1	.	.	.	16%	.	.
Cc1noc(C)c1C(=O)N1CCC2(CCCN(Cc3ccccc3)C2)CC1	.	-3%	.	-2%[57.4 µM]	.	.
O=C1N/C(=N/Nc2ccccc2)S/C1=C\c1ccccc1	-30%	-1%	-16%	5.6µM*	?	0%
CCOC(=O)c1c(S(=O)(=O)N2CCN(C3CCCCC3)CC2)c(C)n(C)c1C	7%	-4%	-1%	0%	-4%	0%
